From the supplement of paper PMC3334620
Over roughly 33,000 sequences, “E-score (-0.5 to 0.5)” has its median near -0.054; the highest 2% begin near 0.35. The list comes from a sample in which the highest values are over-represented; it also holds similar and randomly drawn sequences.

Target: T1, Stb5 (UniProt P38699)
T1 sequence: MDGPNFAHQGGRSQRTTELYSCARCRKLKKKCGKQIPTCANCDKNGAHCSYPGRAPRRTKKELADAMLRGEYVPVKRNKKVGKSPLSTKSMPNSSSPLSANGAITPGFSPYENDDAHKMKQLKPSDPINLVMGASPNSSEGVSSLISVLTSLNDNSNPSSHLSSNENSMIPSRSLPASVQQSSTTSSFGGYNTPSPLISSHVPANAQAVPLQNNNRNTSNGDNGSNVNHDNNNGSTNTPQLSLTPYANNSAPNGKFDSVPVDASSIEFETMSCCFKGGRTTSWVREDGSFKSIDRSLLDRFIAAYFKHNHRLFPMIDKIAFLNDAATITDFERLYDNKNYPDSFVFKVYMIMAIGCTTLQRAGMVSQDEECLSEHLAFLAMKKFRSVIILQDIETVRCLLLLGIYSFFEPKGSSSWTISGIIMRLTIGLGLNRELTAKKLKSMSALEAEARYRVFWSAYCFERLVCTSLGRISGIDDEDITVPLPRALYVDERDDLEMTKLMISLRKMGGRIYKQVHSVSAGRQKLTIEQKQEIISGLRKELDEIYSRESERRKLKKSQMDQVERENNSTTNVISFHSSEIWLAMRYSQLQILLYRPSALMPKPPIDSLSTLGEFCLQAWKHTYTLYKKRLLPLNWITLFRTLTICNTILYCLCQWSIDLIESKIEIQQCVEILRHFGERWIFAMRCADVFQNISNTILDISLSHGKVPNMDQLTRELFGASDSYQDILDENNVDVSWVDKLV
Test: PBM E-score (8-mer binding enrichment) (E-score (-0.5 to 0.5)); higher = stronger / more preferred TF binding
Details: protein concentration: 200 nM; construct: GST-full length
Experimental: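 Universal 'all 10-mer' protein binding microarrays (Agilent AMADID 015681) probed with GST-tagged S. cerevisiae TFs (full-length or DBD) made by in vitro transcription/translation (PURExpress), about 100-200 nM. Bound TF was detected with fluorescent anti-GST. Each ungapped 8-mer (which stands for itself and its reverse complement) is scored by the PBM enrichment score (E-score), a modified Wilcoxon-Mann-Whitney statistic from -0.5 to +0.5, computed with the Universal PBM Analysis Suite. Scale: above 0.35 generally sequence-specific binding.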

| Sequence | PBM E-score |
| --- | --- |
| CCGGCGGC | 0.327 |
| CGCTCTAC | -0.0196 |
| AGCGATGC | -0.112 |
| CTCCCGAG | -0.213 |
| AACTCCGG | 0.436 |
| GGGTGCGA | -0.0506 |
| ACGCGGCA | 0.189 |
| ACGGAGAT | 0.403 |
| AAGCGTGC | -0.171 |
| GCACGGGC | 0.2 |
| CCGATCGG | 0.413 |
| CTCTAGAC | -0.146 |
| TGGAAGAA | -0.0838 |
| CGCCGCCG | 0.369 |
| CACGGACC | 0.241 |
| GCCACCGA | 0.139 |
| ACCCTGAC | -0.0664 |
| ACCTCTAT | -0.163 |
| CTCACCGA | 0.248 |
| AACCGTAG | -0.118 |
| ACGGGCCG | 0.194 |
| AGCCCGGG | 0.189 |

| Sequence | PBM E-score |
| --- | --- |
| CGGGCTTC | 0.293 |
| CATACTGG | -0.062 |
| CCCCCGCC | 0.313 |
| GGCCGCTA | 0.299 |
| GACCACAC | -0.152 |
| ATCGGGGC | 0.356 |
| AACATCCC | 0.149 |
| CTAAGGCA | -0.101 |
| CTCTATGA | -0.245 |
| CTGGCCAC | -0.199 |
| CCACCTTC | -0.199 |
| CGCTAAGC | 0.0898 |
| ATCGGCGA | 0.272 |
| CCCCGACG | 0.449 |
| CGCATTTC | -0.0467 |
| ACTGCGGC | 0.168 |
| GGGTACTA | -0.0611 |
| CTCGTTTC | -0.214 |
| ACTCCGAG | 0.202 |
| CGCTAGAG | 0.0369 |
| CATCCCGA | 0.1 |
| ACACCGCG | 0.444 |

| Sequence | PBM E-score |
| --- | --- |
| GGGTATCA | -0.079 |
| CTCCGAGA | 0.187 |
| AGACCAGG | -0.149 |
| CCAAGTAG | -0.293 |
| ACCGACAA | 0.369 |
| CGGCGCTA | 0.447 |
| CGGTACCA | 0.39 |
| CCCGACGG | 0.437 |
| ACACTTAA | -0.117 |
| TCCCGACA | 0.291 |
| GCCCCGAC | 0.371 |
| GGGGTGAC | 0.0132 |
| ATATTCTG | 0.0727 |
| CTTTAGCA | 0.133 |
| GTATGGTA | -0.168 |
| GGCACCGA | 0.351 |
| AAAGTCCG | 0.466 |
| AAGTGCGC | 0.243 |
| ATTGAGCC | 0.0599 |
| ATAACTCG | 0.0637 |
| CGCCCGAC | 0.33 |
| CCGGCACC | 0.278 |

| Sequence | PBM E-score |
| --- | --- |
| AGTGCCGA | 0.387 |
| GACCGTTA | 0.278 |
| ACGTACCC | 0.0314 |
| CGCCGACA | 0.354 |
| AGATGCGA | 0.0797 |
| AGCCCGAT | 0.328 |
| CTCCATAC | -0.0338 |
| ACACCGGG | 0.417 |
| GAATGAAA | 0.0556 |
| CCAAGCAG | -0.122 |
| CTAATGCC | 0.285 |
| CCACTACG | -0.0468 |
| AAGATCGG | 0.352 |
| CTGGACTC | -0.169 |
| CCGCGTTC | 0.193 |
| ACTCTACG | -0.241 |
| CGGGTTAA | 0.221 |
| GTTGAGGA | -0.203 |
| GACGGACC | 0.316 |
| CGCCGGCA | 0.354 |
| CCCACCGG | 0.303 |
